According to PubChem BioAssay AID743402 (Broad Institute, 2014):
Screen size: about 1,200 compounds; about 140 (12%) were called active.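 The calls were made as follows: active = fitted curve falls past -35% activity change at a dose under twice the top valid dose, in every replicate test; inconclusive = replicate tests disagree on the call; inactive = the rest, including activity in the opposite direction.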 The list is a sample of the results.

Test: restoration of mutant CFTR halide transport – FRT cells, YFP quenching, cherry-pick, dose response (AID 743402);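 also: compounds act as correctors raising surface CFTR-F508del before acute activation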
Conditions: FRT CFTR-F508del YFP iodide quenching, 24 h, channel opened with forskolin and a potentiator; series mostly up to 26 µM; activity change, negative = more quenching (active): at the top concentration

Activity change, negative = more quenching (active), inactive:
O=C1c2ccccc2C(=O)c2c1cccc2N(CCO)CCO -5.56%, COc1ccc(S(=O)(=O)NCc2ccccn2)cc1NC(=O)c1ccccc1F -10.7%, COc1cccc(N2CCN(C(=O)c3ccc(CS(=O)c4ccc(C)cc4)o3)CC2)c1 (centres undefined) -9.58%, O=C(NCCOc1ccccc1)c1cc([N+](=O)[O-])ccc1N1CCOCC1 9.38%, COc1ccc(OC)c(-c2cnc(OC(C)(C)C)nc2OC(C)(C)C)c1 3.12%, COc1ccc([C@H]2CC(=O)C=C(c3c(OC)cccc3OC)C2)cc1 0%, CC(C)C[C@H]1CN([C@@H](CC(C)C)CN2CCC[C@@H]2CN2C(=S)NC[C@@H]2Cc2ccc(O)cc2)C(=S)N1CCc1ccccc1 15.6%, CCOC(=O)c1c(C)[nH]c(C(=O)N/N=C\c2ccccc2O)c1C -6.25%, N#CC1=C(N)Oc2cc(N)ccc2C1c1cccc(F)c1 (centres undefined) 6.67%, COc1ccccc1C#Cc1ccc2c(c1)O[C@@H](CN(C)Cc1cccnc1)[C@H](C)CN([C@H](C)CO)S2(=O)=O 1.85%, COc1ccc([C@H]2C[C@H](O)[C@@H](n3cc(-c4ccc(F)cc4)nn3)CN2Cc2cccs2)cc1 0%, COc1cc(C(=O)Nc2ccccc2C(=O)Nc2ccccn2)cc(OC)c1OC 19.4%, COc1cccc(S(=O)(=O)N(C)C[C@@H]2Oc3cc(C4=CCCC4)ccc3S(=O)(=O)N([C@H](C)CO)C[C@H]2C)c1 -3.33%, CCCCNC(=O)CSc1nc2ccc(C)cc2[nH]1 16.2%, COc1cc(/C=C(\C#N)c2nc3ccccc3[nH]2)cc(OC)c1O 1.72%, O=C(NCCN1C(=O)S/C(=C\c2ccc(OC(F)F)cc2)C1=O)c1cnccn1 3.33%, CC(=O)Nc1cccc(-c2ccnc3c2CC(C)(C(=O)Nc2ccc4c(c2)OCO4)O3)c1 (centres undefined) 16.7%, O=C(NN=C1CCCC1)c1[nH]c2ccc(Cl)cc2c1-c1ccccc1 16.7%, COc1cc(OC)c2c(-c3cccc(-c4sccc4C(C)=O)c3)cc(=O)oc2c1 -3.12%, CC(C)Oc1ncnc2c1[nH]c1ccccc12 6.67%, O=c1[nH]c(/C=C/c2ccccc2F)nc2ccccc12 9.58%, Cc1cccc(N2CCN(C(=O)c3ccc4[nH]c(C)c(C)c4c3)CC2)c1C -6.67%, O=C1C=CCC(/C=C/c2ccccc2)O1 (centres undefined) 16.7%, COc1ccc2c3c([nH]c2c1)[C@@H](CO)N(C(=O)C1CCOCC1)CC31CCN(Cc2cccc(F)c2)CC1 -9.58%, CN(Cc1ccccc1)S(=O)(=O)c1ccc(NC(=S)NC(=O)C2CCCC2)cc1 -3.33%, COc1ccc(NC(=O)c2nc(C)c(C3(C)CC(c4cccnc4)=NO3)s2)cc1 (centres undefined) -3.33%, COc1ccc(C(=O)OCC(=O)N2C(C)CCCC2C)cc1S(=O)(=O)N1CCOCC1 (centres undefined) 14.8%, Cc1ccc(/C=N/NC(=O)c2ccc3ccccc3c2)s1 0%, COc1ccc(C2=Nn3c(nnc3-c3ccccc3F)SC2)cc1OC1CCOC1 (centres undefined) -10%, O=C(N/N=C/c1c(O)ccc2ccccc12)c1ccc(CO)nc1 -6.25%, C[C@H](CO)N1C[C@H](C)[C@@H](CN(C)Cc2ccc(Cl)c(Cl)c2)Oc2ccc(NC(=O)Nc3ccc(C(F)(F)F)cc3)cc2CC1=O 10.2% [at 23.5 µM], Cc1cc(NCc2ccccn2)n2nc(C)c(-c3ccccc3)c2n1 13.1%, COc1ccc(OC)c(/C(C)=N\NC(=O)c2cc3cc(Cl)ccc3n2C)c1 0%, COc1ccc(CCNc2c3ccccc3nc3ccccc23)cc1OC -2.92%, CCOC(=O)c1sc(Nc2nc(C)cc(C)n2)nc1C -11.1%, COc1ccc(C)cc1Nc1c2c(nc3ccccc13)CCC2 29.2%, O=S(=O)(Cc1ccc(Cl)cc1Cl)c1ccc(Cl)cc1 -22.5%, Cc1onc(-c2ccccc2Cl)c1C(=O)N1CCN(c2cccc(Cl)c2)CC1 10%, CCN(Cc1ccccc1)c1ccc(/C=N/N=C(N)N)cc1 13.1%, Cc1nn2cc(-c3cccc(Cl)c3)cnc2c1Br 9.58%, N#C[C@H]1[C@H](c2ccc(C3=CCCCC3)cc2)[C@@H](CO)N1C(=O)NC1CCCCC1 -3.57%, CCc1ccc(OCc2n[nH]c(=S)n2C(C)CCCC(C)C)cc1 (centres undefined) 6.46%, CCOc1ccc2[nH]c(C(=O)N/N=C/c3ccc(OC)cc3)cc2c1 -10%, O=C(N/N=C/c1cccs1)c1cc(C2CC2)nc2ccccc12 13.3%, C/C(=N\NC(=O)c1cc(-c2cccs2)nc2ccccc12)c1ccccn1 16%, CCOC(=O)c1cc2c(=Cc3ccc(N(C)C)cc3)c3ccccc3n2[n+]1C 1.61%, O=C1c2ccccc2C(=O)c2c1cccc2N1CCCC1 0%, Cc1ccc(S(=O)(=O)N2CCCCC2CCNC(=O)C(=O)NCc2ccccc2)cc1 (centres undefined) 27%, COc1ccc(NC(=O)Nc2ccc3c(c2)C(=O)N([C@H](C)CO)C[C@@H](C)[C@H](CN(C)Cc2ccc(C(F)(F)F)cc2)OCCCC[C@H](C)O3)cc1 6.25%, COc1ccc(COc2cc(-c3cccc(OC)c3)nc3ccc(NC(=O)c4ccc(OC)cc4)cc23)cc1 -3.33%, CCCCN1C(=O)CC(C(=O)OCC)=C1C -6.97%, CC1(C(=O)NCc2cccs2)Cc2c(-c3ccc4c(c3)OCO4)ccnc2O1 (centres undefined) 0%, CC1=NN(c2ccccc2)C(=O)C1N=Nc1cccc(O)c1 (centres undefined) 0%, O=C1CC(c2ccccc2)CC2=C1C=Nc1ccccc1N2 (centres undefined) 18.8%, CCc1c(C)nc2ncnn2c1NCCc1ccc(OC)cc1 0%, COc1ccc(CCNc2ncnc3c2oc2ccccc23)cc1OC -3.57%, O=C1CN(S(=O)(=O)Cc2ccccc2)C[C@@H]2[C@@H](c3ccc(C#Cc4cccc(F)c4)cc3)[C@H](CO)N12 -3.57%, Cc1ccc2nc(-c3ccc4c(c3)OCCO4)cn2c1 -13.3%, CCCCNC(=O)C(=O)Nc1ccc2c(c1)N(S(=O)(=O)c1cccs1)CCC2 6.25%, COc1cccc(/C=N/NC(=O)C(=O)Nc2ccccc2OC(F)(F)C(F)F)c1O 8.28%, Cc1ccc(-c2nn(-c3ccccc3)cc2C(=O)N2CCN(c3ccccn3)CC2)cc1 16.2%, COc1ccc(S(=O)(=O)N(C(=O)C(C)C)c2ccc3oc(=O)sc3c2)cc1 12.9%, COc1nc(-c2ccccc2)cc(-c2ccc3c(c2)OCO3)c1C#N 0%, C/C(=N\NC(=O)c1c(Cl)c(C)nn1C)c1ccc(NC(=O)C2CCC2)cc1 7.96%, COc1ccc2c(c1)sc(N)[n+]2Cc1cc(C)cc2cccnc12 13.3%, CCN(CC)c1ccc(/C=N/NC(=O)c2ccco2)c(O)c1 10.7%, Cc1cc(N/N=C/c2ccccc2O)c2ccccc2n1 13.1%, Cc1ccccc1-c1nc(CS(=O)(=O)CC(=O)NCc2ccccc2)c(C)o1 8.28%, Cc1ccc(-c2ccc3c(c2)O[C@H](CN(C)Cc2ccccn2)[C@@H](C)CN([C@H](C)CO)S3(=O)=O)cc1 -7.14%, COc1ccc(S(=O)(=O)Nc2ccc3c(c2)C(=O)N([C@H](C)CO)C[C@@H](C)[C@@H](CN(C)Cc2ccc(Cl)c(Cl)c2)O3)cc1 3.12%, c1coc(-c2nc3ccccc3s2)c1 9.38%, Clc1ccc2c(c1)-c1ccccc1C1=NCCN12 -1.51%, Cc1ccc(N(C)S(=O)(=O)c2ccc(-c3cnc(C4CC4)o3)cc2)cc1 6.67%, Cc1ccnc2c1ccc1cccnc12 13.1%, Cc1ccc(COc2ccccc2-c2cc(C(=O)N/N=C/c3cccnc3)[nH]n2)cc1 22.5%, CC(C)(C)c1cc(C(=O)NN)n(Cc2ccc(Cl)cc2Cl)n1 6.67%, COc1ccccc1Nc1c2c(nc3ccccc13)CCC2 35.6%, CC(=NNC(=S)N1CC2CCC(CC2)C1)c1cnccn1 23.3%, COc1cc(NC(=O)N2CCNC2=O)cc(C(=O)Nc2cccc(C(F)(F)F)c2)c1 -3.33%, COc1ccc(-c2ccc3oc(-c4ccc(OC)cc4)c(C#CCO)c3c2)cc1 1.61%, COCCCN=C1NN=C(c2cc(C)n(Cc3ccco3)c2C)CS1 7.42%, CC(=O)N1CCc2c(sc(NC(=O)c3ccc4c(c3)OCCO4)c2C#N)C1 4.95%, O=C(c1cccc(S(=O)(=O)N2CCN(c3ccc(F)cc3)CC2)c1)N1CCCC(C(F)(F)F)C1 (centres undefined) 6.67%, COc1ccccc1C(=O)NC(=S)/C=C1/N(C)c2ccccc2C1(C)C -3.33%, COc1cc2c(C#CCCO)c(-c3ccsc3)oc(=O)c2cc1OC -16%, CC(=O)NC(c1ccc(C(C)C)cc1)c1ccc2cccnc2c1O (centres undefined) 13.9%, O=C(Nc1cccc(C2=NCCN2)c1)Nc1cccc(C2=NCCN2)c1 0%, Cc1ccc2c(c1)CCCN2C(=O)CCc1nc2ccccc2c(=O)[nH]1 -6.67%, COc1ccc2cc(CN(CC3CCCO3)C(=S)Nc3ccccc3)c(=O)[nH]c2c1 (centres undefined) 12.9%, COc1ccc(Nc2nc3cc(-c4sccc4C)sc3c(=O)n2C)cc1OC -35.7%, Cc1ccc2cc(CN(CC3CCCO3)C(=S)Nc3ccccc3)c(=O)[nH]c2c1C (centres undefined) 0%, CCOC(=O)N1CCC(NC(=O)c2ccc3c(c2)N=C(C)c2c(C)ccc(C)c2S3)CC1 3.12%, O=C(Nc1ccc(Br)cn1)c1cccc2ccccc12 -20%, Cc1cc2c(cc1S(=O)(=O)Nc1ccc(F)cc1)n(C)c(=O)c(=O)n2C -0.721%, CC(=O)Nc1ccc(S(=O)(=O)NC2=C(N3CCN(Cc4ccccc4)CC3)C(=O)c3ccccc3C2=O)cc1 19.4%, N#Cc1c(-c2ccc(F)cc2)c(-c2ccc(F)cc2)nn(CCO)c1=O 20%, C[C@@H]1CN([C@H](C)CO)C(=O)c2cc(NS(=O)(=O)c3ccc(Cl)cc3)ccc2O[C@@H]1CN(C)Cc1ccc(-c2ccccc2)cc1 20%, COc1ccc2c3c([nH]c2c1)[C@H](CO)N(C(=O)C1CCOCC1)CC31CCN(Cc2cccc(F)c2)CC1 -6.46%, Cc1cc(C(=O)N/N=C/c2ccc(N(C)C)cc2)c2ccccc2n1 0%
